Measurements as given in PubChem BioAssay (EPA / NIEHS).
The source made the active and inactive calls. Rule for the calls: active = hit-call score of the fitted dose curve at least 0.9, where 1 is the maximum; inactive = score below 0.9.

Assays:
[1] = BSK_hDFCGF_SRB: Viability Assessment in the BioMAP Diversity Plus: hDFCGF Assay (AID 2283061); conditions: primary human foreskin fibroblasts;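 note: cells exposed to compound for 24 h before the read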
Method in brief: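 SRB-based viability read on primary human skin fibroblasts at 24 h: TCA fixation, 0.1% dye, 560 nm. Gain or loss of signal is fitted against the DMSO negative control.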

[2] = read-out: TIMP metallopeptidase inhibitor 1 (TIMP1), TIMP1 (gene 7076); experiment: BSK_hDFCGF_TIMP1: BioMAP Diversity Plus: hDFCGF Assay for TIMP metallopeptidase inhibitor 1 (TIMP1) Biomarker Activity (AID 2283062); conditions: primary human foreskin fibroblasts; actives raise or lower the signal
Method in brief: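 Bidirectional curve fitting against DMSO baseline yielded this endpoint, based on ELISA detection of TIMP-1 in primary human foreskin fibroblasts exposed to compound for 24 h.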

[3] = read-out: Monokine induced gamma interferon (MIG), CXCL9 (gene 4283); experiment: BSK_hDFCGF_MIG: BioMAP Diversity Plus: hDFCGF Assay for Monokine induced gamma interferon (MIG) Biomarker Activity (AID 2283063); conditions: primary human foreskin fibroblasts; actives raise or lower the signal
Method in brief: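 Endpoint derived by bidirectional fitting relative to DMSO; MIG quantified via ELISA in primary human foreskin fibroblasts harvested 24 h after dosing.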

[4] = read-out: Matrix Metallopeptidase 1 (MMP1), MMP1 (gene 4312); experiment: BSK_hDFCGF_MMP1: BioMAP Diversity Plus: hDFCGF Assay for Matrix Metallopeptidase 1 (MMP1) Biomarker Activity (AID 2283064); conditions: primary human foreskin fibroblasts; actives raise or lower the signal
Method in brief: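 hDFCGF primary fibroblasts (human foreskin); chemical added; 24 h; MMP1 by ELISA; bidirectional fit vs DMSO.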

[5] = read-out: Vascular cell adhesion molecule 1 (VCAM1), VCAM1 (gene 7412); experiment: BSK_hDFCGF_VCAM1: BioMAP Diversity Plus: hDFCGF Assay for Vascular cell adhesion molecule 1 (VCAM1) Biomarker Activity (AID 2283065); conditions: primary human foreskin fibroblasts; actives raise or lower the signal;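 for AC50: VCAM-1 protein level quantified by ELISA after 24 h chemical exposure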
Method in brief: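 Measured after 24 h chemical treatment of primary human skin fibroblasts, VCAM-1 was detected by ELISA and concentration-response analysed in both directions versus DMSO vehicle.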

[6] = read-out: Plasminogen activator inhibitor-1 (PAI1), SERPINE1 (gene 5054); experiment: BSK_hDFCGF_PAI1: BioMAP Diversity Plus: hDFCGF Assay for Plasminogen activator inhibitor-1 (PAI1) Biomarker Activity (AID 2283066); conditions: primary human foreskin fibroblasts; actives raise or lower the signal
Method in brief: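 Primary dermal fibroblasts (human foreskin), hDFCGF system; compound 24 h; PAI-1 by ELISA; bidirectional fit vs DMSO control.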

[7] = read-out: Intercellular Adhesion Molecule 1 (ICAM1), ICAM1 (gene 3383); experiment: BSK_KF3CT_ICAM1: BioMAP Diversity Plus: KF3CT Assay for Intercellular Adhesion Molecule 1 (ICAM1) Biomarker Activity (AID 2283067); conditions: primary human keratinocytes with fibroblasts; actives raise or lower the signal
Method in brief: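 Bidirectional curve fitting against a DMSO baseline was applied to ICAM-1 ELISA signal from primary human skin co-cultures harvested 24 h after treatment, with SRB staining of parallel wells for overt cytotoxicity.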

[8] = read-out: Interferon-gamma inducible Protein 10 (IP10), CXCL10 (gene 3627); experiment: BSK_KF3CT_IP10: BioMAP Diversity Plus: KF3CT Assay for Interferon-gamma inducible Protein 10 (IP10) Biomarker Activity (AID 2283068); conditions: primary human keratinocytes with fibroblasts; actives raise or lower the signal
Method in brief: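 ELISA read-out of IP-10 after 24 h chemical dosing of human skin primary co-culture (keratinocytes, foreskin fibroblasts). Gain or loss of signal relative to DMSO, bidirectional curve fit.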

[9] = BSK_KF3CT_SRB: Viability Assessment in the BioMAP Diversity Plus: KF3CT Assay (AID 2283069); conditions: primary human keratinocytes with fibroblasts;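 note: total protein by sulforhodamine B staining as a cytotoxicity measure; read 24 h after compound addition; fitted for both signal gain and loss against DMSO baseline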
Method in brief: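 Keratinocytes co-cultured with foreskin fibroblasts (human primary); chemical added, 24 h; fix 10% TCA, stain 0.1% SRB, A560. Bidirectional fit vs DMSO.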

[10] = read-out: Interleukin-1 alpha (IL1a), IL1A (gene 3552); experiment: BSK_KF3CT_IL1a: BioMAP Diversity Plus: KF3CT Assay for Interleukin-1 alpha (IL1a) Biomarker Activity (AID 2283070); conditions: primary human keratinocytes with fibroblasts; actives raise or lower the signal
Method in brief: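 Chemicals were dosed onto co-cultured human keratinocytes and foreskin fibroblasts, IL-1a was quantified by ELISA at 24 h, and activity was fitted in both directions relative to DMSO controls.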

[11] = read-out: Transforming growth factor beta 1 (TGFb1), TGFB1 (gene 7040); experiment: BSK_KF3CT_TGFb1: BioMAP Diversity Plus: KF3CT Assay for Transforming growth factor beta 1 (TGFb1) Biomarker Activity (AID 2283072); conditions: primary human keratinocytes with fibroblasts; actives raise or lower the signal
Method in brief: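 Primary human skin cells (keratinocytes, foreskin fibroblasts) were co-cultured, exposed to test chemical and sampled at 24 h. TGF-b1 levels were measured by ELISA and fitted bidirectionally relative to DMSO.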

[12] = read-out: C-C motif chemokine 2 (Homo sapiens) (UniProt P13500); experiment: BSK_KF3CT_MCP1: BioMAP Diversity Plus: KF3CT Assay for Monocyte Chemoattractant Protein 1 (MCP1/CCL2) Biomarker Activity (AID 2283073); conditions: primary human keratinocytes with fibroblasts; actives raise or lower the signal
Method in brief: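 Biomarker MCP-1 is measured by ELISA in primary human keratinocytes co-cultured with foreskin fibroblasts, 24 h after chemical treatment; DMSO serves as the negative control and activity baseline.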

[13] = read-out: Matrix Metallopeptidase 9 (MMP9), MMP9 (gene 4318); experiment: BSK_KF3CT_MMP9: BioMAP Diversity Plus: KF3CT Assay for Matrix Metallopeptidase 9 (MMP9) Biomarker Activity (AID 2283074); conditions: primary human keratinocytes with fibroblasts; actives raise or lower the signal;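 for AC50: MMP9 protein level quantified by ELISA in the co-culture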
Method in brief: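 Human keratinocyte/foreskin fibroblast co-culture; compound added; 24 h; MMP-9 by ELISA; bidirectional fit vs DMSO baseline.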

[14] = read-out: urokinase plasminogen activator (uPA), PLAU (gene 5328); experiment: BSK_KF3CT_uPA: BioMAP Diversity Plus: KF3CT Assay for urokinase plasminogen activator (uPA) Biomarker Activity (AID 2283075); conditions: primary human keratinocytes with fibroblasts; actives raise or lower the signal
Method in brief: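 ELISA readout of uPA, analyzed for signal gain or loss relative to DMSO, from a human primary keratinocyte–foreskin fibroblast co-culture measured 24 h after chemical treatment.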

CD40, CD40 (gene 958) = experiment: BSK_LPS_CD40: BioMAP Diversity Plus: LPS Assay for CD40 Biomarker Activity (AID 2283076); conditions: primary human HUVEC with PBMC; actives raise or lower the signal
Method in brief: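 Using a multiplexed primary human co-culture (umbilical vein endothelium plus PBMC), CD40 was read by ELISA 24 h after dosing, with cytotoxicity tracked by sulforhodamine B staining of parallel cultures and activity fitted bidirectionally versus DMSO.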

[15] = read-out: E-selectin (Homo sapiens) (UniProt P16581); experiment: BSK_LPS_Eselectin: BioMAP Diversity Plus: LPS Assay for Eselectin Biomarker Activity (AID 2283077); conditions: primary human HUVEC with PBMC; actives raise or lower the signal
Method in brief: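 Dose chemical onto LPS-driven HUVEC/PBMC co-culture; after 24 h, run ELISA for E-selectin; fit up- and down-going responses relative to DMSO control.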

[16] = read-out: TIMP metallopeptidase inhibitor 2 (TIMP2), TIMP2 (gene 7077); experiment: BSK_KF3CT_TIMP2: BioMAP Diversity Plus: KF3CT Assay for TIMP metallopeptidase inhibitor 2 (TIMP2) Biomarker Activity (AID 2283071); conditions: primary human keratinocytes with fibroblasts; actives raise or lower the signal
Method in brief: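 Cells: human keratinocytes co-cultured with foreskin fibroblasts. Treat with chemical, 24 h. Measure TIMP-2 by ELISA; fit curves bidirectionally vs DMSO baseline.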

[17] = BSK_LPS_SRB: Viability Assessment in the BioMAP Diversity Plus: LPS Assay (AID 2283079); conditions: primary human HUVEC with PBMC;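 note: total protein by sulforhodamine B absorbance as a cytotoxicity measure; measured one day after compound addition; fitted in both directions against DMSO so loss or gain of signal counts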
Method in brief: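 Cytotoxicity endpoint in human endothelial–PBMC co-culture: 24 h exposure, then SRB (0.1%) staining, 560 nm read.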

[18] = read-out: Interleukin-8 (IL8), CXCL8 (gene 3576); experiment: BSK_LPS_IL8: BioMAP Diversity Plus: LPS Assay for Interleukin-8 (IL8) Biomarker Activity (AID 2283078); conditions: primary human HUVEC with PBMC; actives raise or lower the signal
Method in brief: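 In this LPS system, chemical-treated human umbilical vein endothelium/PBMC co-cultures were harvested at 24 h for IL-8 ELISA.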

[19] = read-out: Interleukin-1 alpha (IL1a), IL1A (gene 3552); experiment: BSK_LPS_IL1a: BioMAP Diversity Plus: LPS Assay for Interleukin-1 alpha (IL1a) Biomarker Activity (AID 2283080); conditions: primary human HUVEC with PBMC; actives raise or lower the signal
Method in brief: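 Primary human HUVEC and PBMC co-culture stimulated with LPS is dosed and harvested at 24 h. Both increases and decreases in ELISA-measured IL-1a are scored relative to DMSO.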

Measured: AC50

E-selectin (Homo sapiens), sequence (P16581 whole entry, looked up): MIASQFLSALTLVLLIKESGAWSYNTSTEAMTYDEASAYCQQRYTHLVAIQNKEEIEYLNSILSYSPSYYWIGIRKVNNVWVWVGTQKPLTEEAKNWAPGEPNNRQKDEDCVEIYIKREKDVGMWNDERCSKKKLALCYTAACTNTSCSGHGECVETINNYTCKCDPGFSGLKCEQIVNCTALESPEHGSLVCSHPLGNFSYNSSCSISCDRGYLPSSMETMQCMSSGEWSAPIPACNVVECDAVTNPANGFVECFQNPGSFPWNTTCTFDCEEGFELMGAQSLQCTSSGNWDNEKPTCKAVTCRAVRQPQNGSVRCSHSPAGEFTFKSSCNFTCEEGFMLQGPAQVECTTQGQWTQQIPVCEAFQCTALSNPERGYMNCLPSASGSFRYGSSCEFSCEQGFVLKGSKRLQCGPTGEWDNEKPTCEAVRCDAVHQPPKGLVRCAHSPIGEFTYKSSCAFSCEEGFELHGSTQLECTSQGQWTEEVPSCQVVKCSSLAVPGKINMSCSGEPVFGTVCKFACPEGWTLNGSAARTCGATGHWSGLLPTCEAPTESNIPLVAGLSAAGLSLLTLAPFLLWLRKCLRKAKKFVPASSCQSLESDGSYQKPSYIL

Clc1ccccc1C(c1ccccc1)(c1ccccc1)n1ccnc1
active: [1] 9.78 µM | [2] 9.85 µM | [3] 8.88 µM | [4] 7.77 µM | [5] 8.14 µM | [6] 5.57 µM | [7] 11.5 µM | [8] 8.61 µM | [9] 5.3 µM | [10] 10.4 µM | [11] 6.57 µM | [12] 7.25 µM | [13] 5.43 µM | [14] 9.72 µM | CD40, CD40 (gene 958) 14.7 µM | [15] 30.7 µM

OCCO
not listed: [12] | [18] | [19]
inactive: all other assays above

COCC(C)OCC(C)OCC(C)O (stereo not drawn)
inactive: all assays above
